Values joined by “and” are separate entries in the source; they are usually repeats but may differ in a detail not shown here. Equal entries are not always repeated. Results filed as inconclusive are left out. Where a call stands in place of a potency, no number is given. More than one record can exist for a structure, and the calls need not agree. Active and inactive are the calls of the source. The call rests on the fitted dose curve; in most records, active means well fitted activation curve with a large enough effect in the signal ratio in the repeat runs (not every such curve was filed as active); inconclusive means weak or mixed curves; inactive means flat fitted curve, though single readings scatter; the % refers to the signal ratio.
Test: qHTS assay to identify small molecule agonists of H2AX (AID 1224845)
Conditions: CHO-K1 phospho-H2AX Ser139 HTRF, 3 h; series mostly up to 154 µM; activation (H2AX phosphorylation): at the top concentration
Excerpt: National Center for Advancing Translational Sciences [NCATS]
NIH Chemical Genomics Center [NCGC]
U.S. Environmental Protection Agency [EPA]
National Institutes of Environmental Health Sciences [NIEHS]
National Toxicology Program [NTP]
U.S. Food and Drug Administration [FDA]
HTRF phospho-H2AX (Ser139) assay (Cisbio Bioassays, US) enables the quantitative detection of the histone variant H2AX when phosphorylated on serine 139. When double-stranded DNA breaks, either by ionizing radiation or endogenous physiological processes, H2AX becomes phosphorylated at Ser139. This phospho-Ser139 serves as a sensitive biomarker for the detection of such breaks, localizing the site of DNA repair. So, HTRF phospho-H2AX Ser139 is a pertinent assay to study genome stability, the cell cycle, DNA repair, and it serves as a biomarker for cancer, and to understand aging. Wild type CHO-K1 cells were used to identify the inducers of Phospho-H2AX Ser 139 from the Tox21 10K compound collections.
Tox21 Assay Protocol Summary:
The CHO-K1 cells suspended in culture medium containing 10% FBS were dispensed at 1000 cells/ 3 ul/well in 1536-well white wall/solid bottom plates (Greiner Bio-One North America, NC) using a Multidrop Combi (Thermo Fisher Scientific Inc., Waltham, MA). After the assay plates were incubated at 37C overnight, 23 nl of compounds at 15 concentrations (from 5-48 columns) or positive control (from 1 to 4 columns) were transferred to the assay plates using a Pintool station (Wako, San Diego, CA) into each well resulting in a final DMSO concentration of 0.76%. After 3hr incubation at 37C, 1 uL/well Supplemented Lysis buffer (diluted 100 fold blocking reagent in lysis buffer) (HTRF Phospho-H2A.X (S139) Assay kit from Cisbio US Inc., Bedford, MA) was added using a Flying Reagent Dispenser (FRD) (Aurora Discovery, CA). After 10sec spin at 1000 rpm in a plate centrifuge, the assay plates were incubated at room temperature for 30 min. Then followed by the addition of 1 uL/well detection buffer (containing a mixture of two antibodies, one labeled with cryptate, Anti pH2AX (S139)-K and another labeled with d2, Anti H2AX-d2) using FRD. After incubation at room temperature for 24 hr, the time resolved fluorescence at excitation 320 nm and emissions at 665 nm and 620 nm was measured using an Envision plate reader (PerkinElmer, Waltham, MA).
For O=c1[nH]cnc2c1ncn2[C@H]1CC[C@@H](CO)O1, the Potency was “inactive”. For NC1CCCCC1, the Potency was “inactive”. In the case of CCCCCCCCCCCC[N+](C)(C)Cc1ccccc1, the “activation (H2AX phosphorylation)” value is reported as -8.18% (inactive). For CC(=O)CC(c1ccccc1)c1c(O)c2ccccc2oc1=O (stereo not given), the Potency was “inactive”. In the case of CC(C)C(=O)Nc1ccc([N+](=O)[O-])c(C(F)(F)F)c1, the Potency is reported as “inactive”. For CN(C)CCOC(C)(c1ccccc1)c1ccccn1 (stereo not given), the Potency was “inactive”. With OC[C@H]1O[C@H](O[C@]2(CCl)O[C@H](CCl)[C@@H](O)[C@@H]2O)[C@H](O)[C@@H](O)[C@H]1Cl the Potency was “inactive”. With Oc1ccccc1 the Potency was “inactive”. In the case of Cc1cc(C)nc(NS(=O)(=O)c2ccc(N)cc2)n1, the Potency is reported as “inactive”. In the case of COc1ccc2c(c1)c(CC(=O)O)c(C)n2C(=O)c1ccc(Cl)cc1, the Potency is reported as “inactive”. For CCN(Cc1c(F)cccc1Cl)c1c([N+](=O)[O-])cc(C(F)(F)F)cc1[N+](=O)[O-], the “activation (H2AX phosphorylation)” value was -5.61% (inactive). For CCCCNC(=O)NS(=O)(=O)c1ccc(C)cc1, the Potency was “inactive”. With CS(=O)(=O)OCCCCOS(C)(=O)=O the Potency was “inactive”. For CCCCCCCC(=O)OCC(COC(=O)CCCCCCC)OC(=O)CCCCCCC, the Potency was “inactive”. With C/C=C/C=C/C(=O)O the Potency was “inactive”. With CCCc1cc(=O)[nH]c(=S)[nH]1 the Potency was “inactive”. With CC1(C)O[C@@H]2C[C@H]3[C@@H]4CCC5=CC(=O)C=C[C@]5(C)[C@@]4(F)[C@@H](O)C[C@]3(C)[C@]2(C(=O)CO)O1 the Potency was “inactive”. With CC(=O)C(=O)O the Potency was “inactive”. With O=C(O)CC(O)C(=O)O (stereo not given) the Potency was “inactive”. In the case of NS(=O)(=O)O, the Potency is reported as “inactive”. With CCCCC1(COC(=O)CCC(=O)O)C(=O)N(c2ccccc2)N(c2ccccc2)C1=O the Potency was “inactive”. In the case of C1CCC(C(CC2CCCCN2)C2CCCCC2)CC1 (stereo not given), the Potency is reported as 6.95 µM (active). With CC1(C)S[C@@H]2[C@H](NC(=O)[C@H](N)c3ccccc3)C(=O)N2[C@H]1C(=O)O the Potency was “inactive”. With F[B-](F)(F)F the Potency was “inactive and 115 µM (active)”. For NC(=O)c1cccnc1, the Potency was “inactive”. For CCOC(N)=O, the Potency was “inactive”. With Cc1cccc(C)c1 the Potency was “inactive”. With C1=CC2C3C=CC(C3)C2C1 (stereo not given) the “activation (H2AX phosphorylation)” value was -8.7% (inactive). In the case of CC(O)(P(=O)(O)O)P(=O)(O)O, the Potency is reported as “inactive”. In the case of CCCCOC(=O)c1ccc(O)cc1, the Potency is reported as “inactive”. In the case of O=C1NS(=O)(=O)c2ccccc21, the Potency is reported as “inactive”. In the case of O=C1c2c(O)cccc2Cc2cccc(O)c21, the Potency is reported as “inactive”. For Nc1ccc(S(N)(=O)=O)cc1, the Potency was “inactive”. With CCN(CC)C(=O)c1cccc(C)c1 the Potency was “inactive”. For C=CCc1ccc(O)c(OC)c1, the Potency was “inactive”. In the case of CCc1nc(N)nc(N)c1-c1ccc(Cl)cc1, the Potency is reported as 22.9 µM (active). For CCOc1ccc(NC(C)=O)cc1, the Potency was “inactive”. For O=C1O[C@H]([C@@H](O)CO)C(O)=C1O, the Potency was “inactive”. With Nc1c2c(nc3ccccc13)CCCC2 the Potency was “inactive”. In the case of Cc1ncc([N+](=O)[O-])n1C, the Potency is reported as “inactive”.

From PubChem BioAssay (Tox21)
Potency means the concentration at half of the fitted maximal effect.
